# Assay results from PubChem BioAssay (Tox21).
# A number with no mark means an inactive call. Records with an inconclusive call do not appear. Entries that show only a call come without a potency. The source made the active and inactive calls. Unless noted, calls follow the shape of the dose curve; as a rule, active = well fitted curve in the direction sought with a large enough effect in the repeat runs; inconclusive = weak or mixed curves; inactive = no such curve, though single readings can be large; an effect the other way counts as inactive or inconclusive.
# Experiments:
# [1] = qHTS assay to identify small molecule antagonists of the estrogen related receptor (ERR) signaling pathway from Tox21 library - cell viability counter screen (AID 1224834); also: nearly all actives have a fitted effect of over 30% in size
# In short: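 In this quantitative HTS format, ERR cells receive compounds in DMSO and are incubated for 17.5 h at 37 C. Live-cell protease activity is then detected with CellTiter-Fluor.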
# [2] = molecular target: Luciferin 4-monooxygenase (Photinus pyralis) (UniProt P08659); assay: qHTS assay to identify small molecule inhibitors of firefly luciferase (AID 1224835); also: nearly all actives have a fitted effect of over 25% in size
# Chain of Luciferin 4-monooxygenase (Photinus pyralis) (P08659 whole entry, looked up): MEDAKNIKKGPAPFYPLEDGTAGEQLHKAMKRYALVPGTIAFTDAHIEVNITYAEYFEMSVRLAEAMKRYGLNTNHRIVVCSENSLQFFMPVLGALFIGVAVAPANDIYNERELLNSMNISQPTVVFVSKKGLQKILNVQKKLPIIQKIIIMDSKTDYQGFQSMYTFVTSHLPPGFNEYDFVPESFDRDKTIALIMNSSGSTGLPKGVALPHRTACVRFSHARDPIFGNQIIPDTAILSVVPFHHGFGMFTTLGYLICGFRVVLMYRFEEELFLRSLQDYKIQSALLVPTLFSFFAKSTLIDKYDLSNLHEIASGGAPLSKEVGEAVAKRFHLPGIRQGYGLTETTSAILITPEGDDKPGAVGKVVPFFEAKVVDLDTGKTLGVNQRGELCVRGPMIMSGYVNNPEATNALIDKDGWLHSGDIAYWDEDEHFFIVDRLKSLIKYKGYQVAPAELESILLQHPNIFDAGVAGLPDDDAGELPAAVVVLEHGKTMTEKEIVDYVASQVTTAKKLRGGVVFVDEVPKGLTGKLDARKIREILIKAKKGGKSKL
# In short: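 Inhibition of purified Photinus luciferase is measured by luminescence. Substrate levels (D-luciferin, ATP) sit at their KM values. Each compound is tested in a concentration series.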
# [3] = qHTS assay to identify small molecule antagonists of the constitutive androstane receptor (CAR) signaling pathway - cell viability counter screen (AID 1224837); also: nearly all actives have a fitted effect of over 45% in size
# In short: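 In quantitative HTS format, compounds at 15 concentrations were applied to HepG2 cells double-transfected with hCAR and CYP2B6-2.2kb under 50 nM CITCO stimulation; live-cell protease activity was read after 23 hr via CellTiter-Fluor.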
# [4] = molecular target: Nuclear receptor subfamily 1 group I member 3 (Homo sapiens) (UniProt Q14994); assay: qHTS assay to identify small molecule antagonists of the constitutive androstane receptor (CAR) signaling pathway (AID 1224838); also: nearly all actives have a fitted effect of over 40% in size
# Chain of Nuclear receptor subfamily 1 group I member 3 (Homo sapiens) (Q14994 whole entry, looked up): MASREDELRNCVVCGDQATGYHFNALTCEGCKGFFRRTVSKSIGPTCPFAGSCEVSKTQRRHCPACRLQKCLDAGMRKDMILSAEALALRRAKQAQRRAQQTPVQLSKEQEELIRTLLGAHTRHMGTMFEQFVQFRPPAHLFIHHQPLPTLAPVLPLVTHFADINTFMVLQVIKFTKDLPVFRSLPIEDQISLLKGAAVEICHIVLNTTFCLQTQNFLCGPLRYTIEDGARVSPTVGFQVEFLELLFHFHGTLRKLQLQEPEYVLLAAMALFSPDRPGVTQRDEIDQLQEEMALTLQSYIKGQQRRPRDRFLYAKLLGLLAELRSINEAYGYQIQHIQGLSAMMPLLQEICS
# In short: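 CITCO-stimulated (50 nM final) HepG2 cells stably transfected with hCAR and CYP2B6-2.2kb luciferase were exposed to compounds at 15 concentrations for 24 h at 37 C/5% CO2. A luciferase reagent was added and luminescence recorded after 30 min.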
# [5] = molecular target: Nuclear receptor subfamily 1 group I member 3 (Homo sapiens) (UniProt Q14994); assay: qHTS assay to identify small molecule agonists of the constitutive androstane receptor (CAR) signaling pathway (AID 1224839);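 also: HepG2 cells stably carrying human CAR and a CYP2B6 luciferase reporter; nearly all actives have a fitted effect of over 15% in size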
# In short: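 HepG2 cells stably expressing hCAR and a CYP2B6-2.2kb luciferase reporter were treated with compounds at 15 concentrations plus 0.75 uM PK11195 (final) for 24 h at 37 C; luminescence was read after ONE-Glo addition.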
# [6] = molecular target: Thyrotropin receptor (Homo sapiens) (UniProt P16473); assay: qHTS assay to identify small molecule agonists of the thyroid stimulating hormone receptor (TSHR) signaling pathway (AID 1224843; calls by dose curve; also: nearly all actives have a fitted effect of over 45% in size)
# Chain of Thyrotropin receptor (Homo sapiens) (P16473 whole entry, looked up): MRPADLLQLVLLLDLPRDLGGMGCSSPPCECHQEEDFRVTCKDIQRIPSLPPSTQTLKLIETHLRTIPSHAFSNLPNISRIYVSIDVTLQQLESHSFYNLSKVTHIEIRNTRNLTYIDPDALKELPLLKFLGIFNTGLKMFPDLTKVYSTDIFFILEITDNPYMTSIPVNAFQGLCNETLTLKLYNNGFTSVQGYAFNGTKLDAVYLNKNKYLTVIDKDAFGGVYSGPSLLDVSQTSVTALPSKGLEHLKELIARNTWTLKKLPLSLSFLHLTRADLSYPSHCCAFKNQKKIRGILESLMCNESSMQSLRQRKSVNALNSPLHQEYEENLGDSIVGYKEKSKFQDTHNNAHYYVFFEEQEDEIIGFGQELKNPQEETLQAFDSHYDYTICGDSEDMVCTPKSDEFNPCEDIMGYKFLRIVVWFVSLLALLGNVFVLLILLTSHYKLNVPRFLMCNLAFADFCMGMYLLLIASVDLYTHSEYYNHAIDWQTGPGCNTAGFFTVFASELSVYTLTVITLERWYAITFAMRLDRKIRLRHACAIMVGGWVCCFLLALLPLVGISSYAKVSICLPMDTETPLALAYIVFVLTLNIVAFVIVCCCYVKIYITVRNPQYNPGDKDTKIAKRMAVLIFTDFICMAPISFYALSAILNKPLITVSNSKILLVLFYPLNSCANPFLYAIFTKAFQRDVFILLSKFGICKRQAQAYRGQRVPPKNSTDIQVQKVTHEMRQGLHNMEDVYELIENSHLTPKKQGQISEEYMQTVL
# In short: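 Agonist activity read as cAMP rise via d2/cryptate HTRF competition, 1 h room-temperature detection, in HEK293 cells expressing TSHR. Fifteen-point titrations, each run in triplicate, with a 30 min room-temperature incubation beforehand.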
# [7] = qHTS assay to identify small molecule agonists of the hypoxia (HIF-1) signaling pathway - cell viability counter screen (AID 1224844; calls by dose curve; also: nearly all actives have a fitted effect of over 50% in size)
# In short: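 Same wells as the HIF-1 reporter screen; ME-180 cells carrying HRE-bla, 17 hr treatment at 37C; CellTiter-Glo luminescence read after 30 min at room temperature.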
# [8] = qHTS assay to identify small molecule agonists of H2AX (AID 1224845; active = well fitted activation curve with a large enough effect in the signal ratio in the repeat runs, not every such curve was filed as active; the % refers to the signal ratio)
# In short: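 Phospho-H2AX Ser139 measured by HTRF (ex 320 nm; em 665 and 620 nm) after 24 hr antibody incubation. Compounds, 15 concentrations, 0.76% DMSO, were applied to CHO-K1 cells for 3hr at 37C before lysis.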
# [9] = qHTS assay to identify small molecule agonists of the hypoxia (HIF-1) signaling pathway (AID 1224846; active = well fitted activation curve with a large enough effect in the signal ratio in the repeat runs, not every such curve was filed as active; the % refers to the signal ratio)
# In short: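 In ME-180 cells bearing an HRE-bla construct, 17 h treatment with DMSO-dissolved compounds at 37C was followed by CCF4-AM loading to quantify reporter induction.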
# [10] = qHTS assay to identify small molecule agonists of H2AX - cell viability counter screen (AID 1224847; calls by dose curve; also: top concentration of the series differs between compounds; nearly all actives have a fitted effect of over 30% in size)
# In short: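 Wild-type CHO-K1 cells (10% FBS medium) were plated overnight at 37C, exposed to compounds at 15 concentrations for 3 hr at 37C (0.76% DMSO final), and viability was read as CellTiter-Glo luminescence after 30 min at room temperature.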
# [11] = qHTS RealTime-Glo MT Cell Viability Assay in HepG2 cells - 24 hour (AID 1224867); also: nearly all actives have a fitted effect of over 50% in size
# In short: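 HepG2 cells were seeded at 600 cells/well together with NanoLuc luciferase and a cell-permeant prosubstrate, preincubated 5 h at 37 C/5% CO2, then pin-dosed with compounds in DMSO. Nonlytic luminescence from viable cells was read at each time point.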
# [12] = qHTS RealTime-Glo MT Cell Viability Assay in HEK293 cells - 32 hour (AID 1224868); also: nearly all actives have a fitted effect of over 50% in size; also: potency is read from the fitted curve at half-maximal effect
# In short: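 HEK293 cells were seeded at 600 cells/well together with NanoLuc luciferase and cell-permeant prosubstrate, preincubated 5 h at 37 C/5% CO2, then given compound in DMSO by pintool. Luminescence from viable-cell prosubstrate reduction was read repeatedly over 40 h.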
# [13] = A CellTox Green Cytotoxicity Assay to monitor cytotoxicity in HEK293 cells - 0 hour (AID 1224869); also: nearly all actives have a fitted effect of over 50% in size
# In short: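 Homogeneous no-lysis format: HEK293 cell suspension mixed with CellTox Green reagent, seeded, incubated 5 h at 37 C/5% CO2, then dosed by pintool with compound in DMSO.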
# [14] = qHTS assay to identify small molecule antagonists of the estrogen related receptor signaling pathway with the pleiotropic PPARgamma coactivator (PGC) from Tox21 10K library - cell viability counter screen (AID 1224840; active = well fitted cell-killing curve with a large enough effect in the repeat runs, not every such curve was filed as active; also: nearly all actives have a fitted effect of over 40% in size)
# In short: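 Viability counter screen, PGC/ERR cells: 17.5 h compound exposure at 37 C, CellTiter-Fluor fluorescence endpoint.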
# [15] = qHTS assay to identify small molecule antagonists of the estrogen related receptor signaling pathway with the pleiotropic PPARgamma coactivator (PGC) from Tox21 10K library (AID 1224841; call rule not given here)
# In short: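 In the PGC/ERR line, DMSO solutions of test chemicals are pin-delivered to 2,000 cells/well six hours after dispensing. Following eighteen hours' incubation, One-Glo reagent is added and luminescence recorded.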
# [16] = qHTS assay to identify small molecule agonists of the estrogen related receptor signaling pathway with the pleiotropic PPARgamma coactivator (PGC) from Tox21 10K library (AID 1224842); also: nearly all actives have a fitted effect of over 15% in size
# In short: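 Luminescence from One-Glo (30 min, room temperature) measured after PGC/ERR cells had 18 h at 37 C with pinned compound (23 nL in DMSO). Cells had been seeded at 2,000 per well and pre-incubated 6 h.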
# [17] = qHTS assay to identify small molecule antagonists of the estrogen related receptor (ERR) signaling pathway from Tox21 library (AID 1224848); also: nearly all actives have a fitted effect of over 50% in size
# In short: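 Luciferase luminescence (ONE-Glo, 30 min room temperature) was the read-out. Cells of the NTP-supplied ERR line, 2,000 per well, were given 6 h at 37 C before compound addition in DMSO and 18 h exposure at 37 C.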
# [18] = qHTS assay to identify small molecule agonists of the estrogen related receptor (ERR) signaling pathway from Tox21 library (AID 1224849; calls by dose curve; also: nearly all actives have a fitted effect of over 15% in size); settings: ERR reporter cell line, ONE-Glo luciferase, 18 h; at 92.4 µM (top of the series) unless noted
# In short: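 Reporter cells (ERR, NTP source) treated with Tox21 10K compounds 18 h, 37 C. Readout: ONE-Glo luminescence, 30 min RT.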
# [19] = qHTS assay to identify small molecule agonists of the constitutive androstane receptor (CAR) signaling pathway - cell viability counter screen (AID 1224836); also: nearly all actives have a fitted effect of over 45% in size
# In short: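 HepG2 cells stably carrying hCAR and a CYP2B6-2.2kb reporter were plated 4 h, then given compounds at 15 concentrations plus PK11195 (final 0.75 uM). After 23 h at 37 C, viability was read by CellTiter-Fluor fluorescence.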
SMILES,Potency [1],Potency [2],Potency [3],outcome [4],Potency [5],Potency [6],outcome [7],outcome [8],outcome [9],Potency [10],outcome [11],Potency [12],outcome [13],outcome [14],Potency [15],outcome [16],Potency [17],"activity change, positive = activation [18]",Potency [19]
NS(=O)(=O)c1cc2c(cc1Cl)CN(C1CCCCC1)C2=O,inactive,inactive,inactive,inactive,inactive,inactive,inactive,inactive,inactive,inactive,inactive,9.52 µM (active),inactive,–,–,–,–,–,–
C[C@H](CCC(=O)O)[C@H]1CC[C@H]2[C@@H]3C(=O)C[C@@H]4CC(=O)CC[C@]4(C)[C@H]3CC(=O)[C@]12C,inactive,inactive,–,inactive,inactive,inactive,inactive,inactive,–,inactive,inactive,inactive,inactive,inactive,inactive,inactive,inactive,-0.444% [at 42.5 µM],–
CC(C)CC(=O)O,inactive,inactive,inactive,–,–,inactive,inactive,inactive,inactive,inactive,inactive,inactive,inactive,–,–,inactive,inactive,4.14%,–
CC/C=C\CC1=C(C)CCC1=O,inactive,inactive,inactive,inactive,inactive,inactive,inactive,inactive,inactive,inactive,inactive,inactive,inactive,–,inactive,inactive,inactive,-10.1%,–
CCOCCOC(=O)/C=C/c1ccc(OC)cc1,inactive,–,inactive,inactive,–,inactive,inactive,inactive,inactive,inactive,inactive,inactive,inactive,inactive,–,–,–,–,inactive
CCCCNc1ccc(C(=O)OCCN(C)C)cc1,inactive,inactive,inactive,inactive,–,inactive,–,inactive,–,inactive,inactive,inactive,inactive,inactive,–,–,–,–,–
Cc1ccc(S(=O)(=O)O)c(C)c1,inactive,inactive,inactive,–,inactive,inactive,inactive,inactive,inactive,inactive,inactive,inactive,inactive,inactive,inactive,inactive,inactive,16.9%,–
CCCCCCCCSCC,inactive,inactive,inactive,inactive,inactive,inactive,inactive,inactive,inactive,–,inactive,inactive,inactive,inactive,inactive,inactive,inactive,4.95%,–
